# PubChem BioAssay (NCI)
# The panel holds about 79,000 compounds, 15% with a hit somewhere; the sample as a whole holds those more often. A number with no mark means an inactive call. Calls of active or inactive are those of the source. No stated cut-off is given here; in the data, active means growth inhibition above about 70%; inactive means the rest. Where a SMILES comes first, the peptide text is derived from it. [ ]: non-standard residue; d: D form. ξ: configuration not given here. ξD = NC(CC(=O)O)C(=O)O
# Experiments:
# [1] = NCI Yeast Anticancer Drug Screen. Data for the rad50 strain (AID 155);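 further: 0% = growth of vehicle-only cultures of the same strain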; conditions: S. cerevisiae rad50 strain growth inhibition, active compounds read high
# Summary of the method: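 Growth of the mutant yeast was measured after compound exposure and referenced to vehicle-treated cultures.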
# [2] = NCI Yeast Anticancer Drug Screen. Data for the mec2-1 strain (AID 157); conditions: S. cerevisiae mec2-1 strain, active compounds read high
# Summary of the method: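 Yeast mec2-1 mutant treated with compound. Readout: growth inhibition vs vehicle controls.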
# [3] = NCI Yeast Anticancer Drug Screen. Data for the sgs1 mgt1 strain (AID 161);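 further: 0% = growth of cultures given vehicle only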; conditions: S. cerevisiae sgs1 mgt1 strain, active compounds read high
# Summary of the method: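 Mutant yeast exposed to compound; growth scored against vehicle-only wells.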
# [4] = NCI Yeast Anticancer Drug Screen. Data for the cln2 rad14 strain (AID 165);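 further: 0% = growth equal to vehicle treated cultures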; conditions: S. cerevisiae cln2 rad14 strain, active compounds read high
# Summary of the method: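 cln2 rad14 yeast strain; compound exposure; growth inhibition read vs vehicle controls.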
# [5] = NCI Yeast Anticancer Drug Screen. Data for the bub3 strain (AID 167); conditions: S. cerevisiae bub3 mutant strain, active compounds read high
# Summary of the method: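 Whole-cell yeast assay. The mutant strain was incubated with compounds, and growth inhibition was determined by comparison with vehicle-treated cells.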
# [6] = NCI Yeast Anticancer Drug Screen. Data for the mlh1 rad18 strain (AID 175); conditions: S. cerevisiae mlh1 rad18 strain growth inhibition, active compounds read high
# Summary of the method: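 Yeast w/ defined DNA-repair lesions; compound exposure; growth vs vehicle controls → % inhibition.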
# [7] = at 5.0 µM (retest, dose inferred, filed as 0.5)
# [8] = at 50.0 µM (retest, dose inferred, filed as 5.0)
SMILES,"growth inhibition [1, 7]","growth inhibition [1, 8]",growth inhibition ([1]; at 50.0 µM),"growth inhibition [2, 7]","growth inhibition [2, 8]",growth inhibition ([2]; at 50.0 µM),"growth inhibition [3, 7]","growth inhibition [3, 8]",growth inhibition ([3]; at 50.0 µM),"growth inhibition [4, 7]","growth inhibition [4, 8]",growth inhibition ([4]; at 50.0 µM),"growth inhibition [5, 7]","growth inhibition [5, 8]",growth inhibition ([5]; at 50.0 µM),"growth inhibition [6, 7]","growth inhibition [6, 8]",growth inhibition ([6]; at 50.0 µM)
C1=C(c2ccccc2)c2ccccc2C1,0%,29%,75.2% (active),-23%,17%,63.4%,-13%,12%,48%,23%,19%,50%,-12%,18%,58.9%,5%,57%,49.9%
NC(CS/C(Cl)=C/Cl)C(=O)O (centres undefined),48%,92% (active),92.3% (active),47%,96% (active),93.8% (active),34%,94% (active),93.5% (active),41%,96% (active),92.3% (active),19%,94% (active),89.4% (active),89% (active),97% (active),97.5% (active)
N#CC(=C1SCS1)[N+](=O)[O-],91% (active),99% (active),91.1% (active),98% (active),100% (active),92.4% (active),98% (active),100% (active),92% (active),31%,99% (active),92.2% (active),95% (active),99% (active),89.9% (active),98% (active),99% (active),92.7% (active)
N#CC1c2ccccc2C=CN1C(=O)CCCl (centres undefined),7%,41%,6.05%,2%,36%,34.2%,11%,34%,53.5%,8%,42%,17.1%,15%,74% (active),74.3% (active),-11%,38%,29.1%
COC1CC(C)C(OC)c2cc(O)cc(c2O)NC(=O)/C(C)=C/C=C\C(C)C(OC(N)=O)/C(C)=C\C(C)C1OC (centres undefined),94% (active),97% (active),91.2% (active),95% (active),97% (active),92.5% (active),97% (active),98% (active),91.3% (active),88% (active),95% (active),89.8% (active),97% (active),98% (active),90.7% (active),96% (active),97% (active),90% (active)
O=[N+]([O-])c1ccc(Oc2ccccc2Cl)c([N+](=O)[O-])c1,13%,96% (active),4.1%,-25%,95% (active),38.1%,27%,97% (active),63.1%,3%,86% (active),17.9%,7%,97% (active),44.7%,29%,97% (active),72.7% (active)
NCC(=O)NC(CC(=O)O)C(=O)O (centres undefined) (H-Gly-[ξD]-OH),-1%,10%,12.7%,-6%,-12%,9.15%,-10%,20%,13.2%,-2%,14%,1.05%,9%,9%,8.05%,8%,16%,32.2%
O=Cc1ccc(-c2ccc(-c3ccc(CO)s3)o2)s1,20%,62%,17.2%,11%,45%,4.65%,5%,77% (active),44.5%,3%,33%,-8.55%,21%,53%,16.5%,20%,84% (active),65.3%
O=[N+]([O-])c1ccc(C(Br)c2ccc([N+](=O)[O-])cc2)cc1,42%,97% (active),99.8% (active),29%,100% (active),99.8% (active),65%,100% (active),99.8% (active),22%,99% (active),99.7% (active),15%,100% (active),99.7% (active),54%,99% (active),99.7% (active)
COC(=O)[C@]1(C)CCC[C@]2(C)c3ccc(C(C)C)cc3C(=O)[C@@H](Br)[C@@H]12,0%,9%,74.2% (active),-2%,46%,51.9%,3%,58%,63.5%,-12%,44%,22.1%,2%,52%,82.4% (active),-11%,49%,71.8% (active)
Cc1ccc(Nc2ccc(O)c3c2C(=O)c2c(O)ccc(Nc4ccc(C)cc4)c2C3=O)cc1,5%,4%,10.3%,1%,-1%,7.15%,12%,14%,12.8%,0%,-1%,72.5% (active),-2%,-5%,-3.8%,-2%,-65%,17.4%
C=C1C(=O)OC2CC3(C)CCCC(C)C3=CC12 (centres undefined),18%,27%,49.5%,10%,56%,46.9%,15%,49%,80% (active),7%,25%,16.2%,14%,63%,78.8% (active),14%,41%,25%
C/C=C/c1cc2c(c(=O)o1)C(=O)[C@@H](O)[C@H](C)O2,8%,17%,23.5%,11%,21%,2%,15%,30%,34.5%,8%,11%,-1.15%,14%,28%,18.9%,8%,26%,60.3%
Cc1nnc(N/N=C/c2ccc([N+](=O)[O-])o2)[nH]c1=O,-5%,36%,59.1%,6%,68%,65.2%,-2%,75% (active),47.5%,6%,42%,85.2% (active),-9%,62%,81% (active),8%,80% (active),71% (active)
CC(C)(C)c1ccc(O)c(Br)c1,0%,-4%,90.9% (active),-38%,5%,79.8% (active),0%,2%,83.8% (active),1%,-4%,35.5%,31%,-4%,42.6%,1%,8%,86.8% (active)
Cc1ccc2c(c1)sc(-c1ccc(N(C)C)cc1)[n+]2C,42%,92% (active),90.7% (active),45%,96% (active),91.8% (active),45%,98% (active),91.8% (active),74% (active),98% (active),89.1% (active),67%,98% (active),90.8% (active),24%,86% (active),90.5% (active)
Fc1ccc(NCCS)cc1,-18%,90% (active),85.2% (active),-27%,95% (active),87.8% (active),-18%,61%,79.1% (active),-4%,66%,60.2%,10%,93% (active),86.9% (active),-31%,90% (active),84.3% (active)
CN(C)CC(C)(CN(C)C)C(=O)/C=C/c1c(Cl)cccc1Cl,5%,84% (active),85% (active),-2%,73% (active),93.7% (active),1%,93% (active),77.4% (active),3%,56%,18.9%,4%,87% (active),81% (active),7%,93% (active),91.5% (active)
